Experimental data published in PubChem BioAssay AID2284163 (EPA ToxCast).
Active and inactive are the calls of the source. The calls were made as follows: active = hit-call score of the fitted dose curve at least 0.9, where 1 is the maximum; inactive = score below 0.9.

Biological target: Oxytocin receptor (Homo sapiens) (UniProt P30559)
Assay: ERF_FR_GPCR_hOXTR: Eurofins (ERF) G Protein-Coupled Receptor (GPCR) Radioligand Binding LeadHunter Assay for human Vasopressin / Oxytocin Receptor OT Agonism
Description: ERF_FR_GPCR_hOXTR is a biochemical, single-readout assay that uses extracted gene-proteins in a cell-free assay. Measurements were taken 2 hour after chemical dosing in a 96-well plate. See OT Human Vasopressin / Oxytocin GPCR Binding (Agonist Radioligand) Assay, Cerep.ERF_FR_GPCR_hOXTR is an assay component calculated from the ERF_FR_GPCR_hOXTR assay. It is designed to measure radioligand binding using a type of binding reporter as detected by scintillation counting with radiometry technology.Data from the assay component ERF_FR_GPCR_hOXTR was analyzed at the assay endpoint, ERF_FR_GPCR_hOXTR, in the positive analysis fitting direction relative to DMSO as the negative control and baseline of activity. Using a type of binding reporter, gain-of-signal activity can be used to understand changes in binding as they relate to gene OXTR. To generalize the intended target to other relatable targets, this assay endpoint is annotated to the gpcr intended target family, where the subfamily is vasopressin and oxytocin.
Human cells are incubated for 60 minutes at room temprature with [3H] Oxytocin ligand (0.8 nM) and OXYTOCIN as control inhibitor. Test Sample Requirements: Minimum for 1) Screen: 60 ul of 10 mM stock -OR- 1 mg (pre-weighed) for 10 uM final testing. 2) Dose Response: 90 ul of 10 mM stock -OR- 1 mg (pre-weighed) for a top concentration at 10 uM.

Chain of Oxytocin receptor (Homo sapiens) (P30559 whole entry, looked up): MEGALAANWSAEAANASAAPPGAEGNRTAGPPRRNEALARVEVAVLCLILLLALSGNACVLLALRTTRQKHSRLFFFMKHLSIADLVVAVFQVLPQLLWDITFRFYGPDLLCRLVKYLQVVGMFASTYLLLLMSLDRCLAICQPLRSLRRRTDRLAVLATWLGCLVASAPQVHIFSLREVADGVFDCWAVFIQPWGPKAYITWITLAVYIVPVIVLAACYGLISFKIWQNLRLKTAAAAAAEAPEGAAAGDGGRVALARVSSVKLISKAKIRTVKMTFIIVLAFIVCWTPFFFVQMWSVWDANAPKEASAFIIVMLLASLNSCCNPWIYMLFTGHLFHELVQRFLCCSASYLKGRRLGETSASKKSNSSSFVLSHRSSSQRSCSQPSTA

SMILES | outcome
CCCCC[C@H](O)CC(=O)CCc1ccc(O)c(OC)c1 | inactive
